Here are results for 71 molecules from PubChem BioAssay AID1259311 (ICCB-Longwood Screening Facility, Harvard Medical School, 2017).

The structures appear in SMILES notation. “And” between values parts separate entries of the source, which are not always exact repeats. Equal entries are not always repeated. The campaign covered roughly 330,000 compounds. About 1,100 (0.33%) were called active. Shown is part of a subset that was picked to be rich in actives. Unmarked numbers belong to inactive results. No stated cut-off is given here; in the data, active means inhibition above about 85%; inactive means the rest.

The test in a line: growth inhibition of S. aureus RN4220, primary screen, OD600 (AID 1259311).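 Further: plate controls were untreated cells for no effect and reference antibiotic for full effect.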 The following applies: OD600, 16 h, stronger effect = higher value.
As for `c1ccc(C(c2ccccc2)N2CCN(Cc3nnnn3C3CCCCC3)CC2)cc1`, the inhibition is -1.54%.

Turning to `O=C(NC1CC1)C1=CC(C2CC2)CC(OCCCCO)O1` (stereo unspecified), the inhibition was 6.8% and 1.82%.

`COc1ccc(C(C)=NOCC(=O)N2CC3(C)CC2CC(C)(C)C3)cc1` (stereo unspecified): the inhibition was 4.12%.

`Cc1ccc(C(=O)NNC(=O)C(C)Oc2ccc3ccccc3c2)o1` (stereo unspecified): the inhibition is 0.442%.

As for `O=C1CCC(O)CCN1CCC(Sc1ccccc1)c1ccccc1` (stereo unspecified), the inhibition was 10.9%.

With `CN1CCN(CCNC(=O)Nc2ccc([N+](=O)[O-])cc2)CC1`, the inhibition was 2.31%.

With `COc1cccc(C=NNC(=O)CSCC(=O)Nc2ccccc2)c1O`, the inhibition is 3.38%.

`CC1COc2ccccc2N1C(=O)c1ccc(F)cc1` (stereo unspecified): the inhibition is 1.99%.

In the case of `Cc1ccc(NCC(=O)NN=Cc2ccc([N+](=O)[O-])o2)cc1`, the inhibition is 7.24%.

Regarding `CC1CN(C(C)CO)C(=O)c2cccc(NC(=O)c3ccc(-c4nccs4)cc3)c2OC1CN(C)C(=O)NC1CCCCC1` (stereo unspecified), the inhibition is 4.31%.

In the case of `O=C(CSc1nc2ccccc2c(=O)n1-c1ccccc1F)N1CCOCC1`, the inhibition is -0.567%.

Consider `COc1ccc(-c2nnc(NC(=O)CS(=O)(=O)c3ccc(Cl)cc3)o2)c(OC)c1`, for which the inhibition is 3.79%.

Consider `CCOc1cccc(-c2c(C(=O)NN=Cc3ccc(C)o3)nnn2-c2nonc2N)c1`, for which the inhibition was 4.52%.

Regarding `CC=C(C)C(=O)NCCN1C2=NCC(C(C)C)N2CC1Cc1ccc(O)cc1` (stereo unspecified), the inhibition was 5.17%.

Consider `O=C(Nc1ncc([N+](=O)[O-])s1)C1COc2ccccc2O1` (stereo unspecified), for which the inhibition is 92.1% (active).

As to `CC(=O)NN=C(C)CC(=O)Nc1ccc2c(c1)OCCO2`, the inhibition is 1.21%.

Regarding `Cc1ccc(O)c(C(=O)C=Cc2ccc3c(c2)OCCO3)c1`, the inhibition is -1.13%.

As to `S=c1[nH]nc(COc2ccccc2)n1N=C/C=C/c1ccccc1`, the inhibition is 7.1%.

With `Cc1nnc(SCC2=C(C(=O)O)N3C(=O)C(NC(=O)Cn4nc(C)c(Cl)c4C)C3SC2)s1` (stereo unspecified), the inhibition is 99.6% (active).

Turning to `Cc1c(CCOC(=O)CC23CC4CC(CC(C)(C4)C2)C3)sc[n+]1Cc1ccc([N+](=O)[O-])cc1`, the inhibition is 100% (active) and 99.7% (active).

Take `Cc1cc(N=Nc2ccc3ccccc3c2)ccc1O`: the inhibition was 99.9% (active).

`S=c1[nH]nc(-c2cccc(Cl)c2)n1N=Cc1ccc(-c2ccccc2Br)o1`: the inhibition was 10.7%.

With `O=C(NOCc1ccccc1)c1cccc([N+](=O)[O-])c1`, the inhibition is 4.41%.

Consider `CC(=NN=C(c1ccccc1)c1ccccc1)c1ccco1`, for which the inhibition was 7.82%.

As to `Cc1ccc(C=NNC(=O)Cc2cccn2C)cc1`, the inhibition is 1.44%.

Turning to `O=C(c1cccc([N+](=O)[O-])c1)N1CCN(Cc2ccccc2)CC1`, the inhibition was 2.33%.

For `CCN1/C(=C/c2ccc3ccc(C)cc3[n+]2CC)Sc2ccccc21`, the inhibition was 100% (active).

In the case of `COc1cccc(C2=CC(=O)CC(c3ccc4c(c3)OCO4)C2)c1OC` (stereo unspecified), the inhibition was 4.85%.

Take `CCOCC(=O)Nc1ncc(S(=O)(=O)c2ccc([N+](=O)[O-])cc2)s1`: the inhibition is 90.6% (active).

As to `O=C(CSc1nc2ccccc2c(=O)n1-c1ccc(F)cc1)NC1CC1`, the inhibition is -2.32%.

With `COC(=O)C1=C(C(=O)OC)C2Nc3ccccc3[C@@]23CC(C(=O)OC)N(C(=O)c2cccs2)C3=N1` (stereo partly specified), the inhibition is 2.73%.

As for `COc1cccc(-c2nnc(NC(=O)c3ccc(S(=O)(=O)N(CC(C)C)CC(C)C)cc3)o2)c1`, the inhibition was 99.9% (active).

Take `CN1CCc2c(sc(N=Cc3cc(Cl)ccc3O)c2C#N)C1`: the inhibition is 5.61%.

For the molecule `O=C(Nc1nnc(-c2ccco2)o1)c1ccc(S(=O)(=O)N2CCOCC2)cc1`, the inhibition is 1.85%.

With `COc1cc(C=NNC(=O)c2cccc([N+](=O)[O-])c2)ccc1O`, the inhibition is -1.37%.

Regarding `O=C(Nc1ccccc1)Oc1cccc2cccnc12`, the inhibition was 94.9% (active).

For the molecule `CCCOc1ccc(C=NNC(=O)CSCc2ccc([N+](=O)[O-])cc2)cc1OCC`, the inhibition was 3.47%.

Take `NC(Cc1ccc(O)cc1)c1cn(C(CCC(=O)O)C(=O)N2CCNCC2)nn1` (stereo unspecified): the inhibition was 3.88%.

In the case of `O=C(NC(Nc1nc2ccc([N+](=O)[O-])cc2s1)(C(F)(F)F)C(F)(F)F)c1ccccc1`, the inhibition was 100% (active).

Regarding `Oc1ccccc1C1=NN(c2ccccc2)C(c2ccccc2)C1` (stereo unspecified), the inhibition was 94% (active).

For the molecule `CC1CN(C(=S)Nc2ccccc2F)CC(C)O1` (stereo unspecified), the inhibition was -2.44%.

In the case of `Cc1cccc(C(=O)Oc2ccccc2C=NNc2ccc([N+](=O)[O-])cc2)c1`, the inhibition was -8.66%.

With `COc1ccc(CN2CCC(=O)N(C(CO)c3ccccc3)CC2)cc1OC` (stereo unspecified), the inhibition was -2.15%.

In the case of `CC(C)CC(NC(=O)c1[nH]cnc1C(=O)NC(C)C(=O)OC(C)(C)C)C(=O)OC(C)(C)C` (stereo unspecified), the inhibition is 4.67%.

Turning to `COc1c(O)ccc(C=NNC(=O)c2ccc3c(c2)OCCO3)c1[N+](=O)[O-]`, the inhibition was 0.97%.

In the case of `COc1ccccc1NC(=O)c1ccc2nc(N3C(=O)CCC3=O)sc2c1`, the inhibition is 2.05%.

For `Cc1cc(C)n(C(=O)C(C#N)=NNc2cc(Cl)cc(Cl)c2)n1`, the inhibition was 99.6% (active).

Consider `O=c1c2ccccc2nc(/C=C/c2ccco2)n1-c1ccccc1O`, for which the inhibition is 95.7% (active).

With `O=C1C(=O)N(CC2COc3ccccc3O2)c2ccccc21` (stereo unspecified), the inhibition is 5.32%.

Take `COc1ccc(NC(=O)ON=Cc2ccc(Br)cc2)cc1`: the inhibition is 5.53%.

As to `Cc1cc(C(=O)NN=Cc2ccncc2)c(C)o1`, the inhibition was -0.256%.

As for `O=C(COC(=O)c1ccc(F)cc1)NCC1COc2ccccc2O1` (stereo unspecified), the inhibition is -4.66%.

Turning to `COC(=O)C1=C(c2cccc(OC)c2OC)CC2CCC1N2C(=O)NCCNC(C)=O` (stereo unspecified), the inhibition is 2.83%.

For the molecule `O=C(NN=Cc1cc(Cl)cc([N+](=O)[O-])c1O)c1cccc(S(=O)(=O)N2CCOCC2)c1`, the inhibition was 5.65%.

For the molecule `COC(=O)C(C=NOCc1ccc([N+](=O)[O-])cc1)NC(=O)c1cccc(Cl)c1` (stereo unspecified), the inhibition is -3.78%.

Regarding `Cc1nnc(SCC(=O)Nn2cnnc2)s1`, the inhibition was 2.92%.

As to `Cc1ccsc1C(=O)OCC(=O)c1cc(C)n(CC2CCCO2)c1C` (stereo unspecified), the inhibition was 2.84%.

Regarding `COC(=O)C1=C(C)N(c2ccc(C)cc2)/C(=C/c2ccc(O)cc2)C1=O`, the inhibition was 84.9% (active).

Turning to `Cc1c(CN2CCC(CO)(CCOc3ccccc3)CC2)[nH]c2ccc(Cl)cc12`, the inhibition is 97.5% (active).

Regarding `C#C[C@]1(O)CCC2C3CCC4=Cc5nc6nc7ccccc7n6cc5C[C@]4(C)C3CC[C@@]21C` (stereo partly specified), the inhibition is -13.8%.

Turning to `COC(=O)[C@@]12CCCCN1C(c1ccc(-c3ccc4c(c3)OCO4)cc1)C1C(=O)N(C)C(=O)C12` (stereo partly specified), the inhibition is -2.68%.

With `Cn1c(NN=Cc2ccccc2)nc2sc3c(c2c1=O)CCC3`, the inhibition was 6.77%.

Turning to `O=C(Nn1cnnc1)c1ccc([N+](=O)[O-])cc1`, the inhibition is 4.07%.

For the molecule `C#CCOCCOCCOCCNc1nc(N2CCN(C(=O)C(Cc3cc4ccccc4[nH]3)n3cc(C(N)CC(C)C)nn3)CC2)nc(N2CCN(C(=O)C(Cc3ccc(O)cc3)n3cc(C(N)C(C)CC)nn3)CC2)n1` (stereo unspecified), the inhibition was -1.75%.

Consider `CC(CC(=O)Nc1ccc([N+](=O)[O-])cc1)=NNC(=O)C1CC12CCC2` (stereo unspecified), for which the inhibition was 3.47%.

For the molecule `CC1CN(C(C)CO)C(=O)c2cccc(NC(=O)Nc3ccc(C(F)(F)F)cc3)c2OC1CN(C)C` (stereo unspecified), the inhibition was 0.322%.

As to `CC(NC(=O)c1nc[nH]c1C(=O)NC(C)c1ccccc1)C(=O)OCc1ccccc1` (stereo unspecified), the inhibition was 6.68%.

For `Cc1cc(=O)[nH]c(NN=Cc2ccccc2Cl)n1`, the inhibition was 2.01%.

With `Cc1cccc(OCC(=O)NC2CC(C)(C)NC(C)(C)C2)c1`, the inhibition is -1.7%.

With `CC1(C)CC(N2CCN(C(c3ccccc3)c3ccccc3)CC2)=CC(=[N+]2CCCCC2)C1`, the inhibition was 100% (active).

With `COc1ccc(C(C)=NNC(=O)CSc2nnc(C)s2)cc1`, the inhibition was 6.45%.

As usually defined, the inhibition is the change of the read-out against control, counted positive when it falls.
